Test results published in the supplement of paper PMC6555819.

Columns and labels:
Assay in all cases: PBM binding z-score (relative to random genomic background probes); higher = stronger binding; sequences stand for … in GC…GCGATTGACAGCGTAGAATGAAGG
[1] = tested on: FXR:RXRa (NR concentration 270 nM, RXRa partner concentration 90 nM)
In short: (§1)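 Random background probes are the reference for binding z-scores. These scores derive from regression-normalized fluorescence on custom Agilent 4×180K protein-binding microarrays incubated 1 h with ligand-free nuclear receptor dimers. Binding was detected with antibodies against each partner (one per run).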

[2] = tested on: LXRa:RXRa (NR concentration 270 nM, RXRa partner concentration 90 nM)
In short: as §1

[3] = tested on: LXRa homodimer (NR concentration 270 nM)
In short: as §1

[4] = tested on: LXRb:RXRa (NR concentration 270 nM, RXRa partner concentration 90 nM)
In short: as §1

[5] = tested on: LXRb homodimer (NR concentration 270 nM)
In short: as §1

[6] = tested on: PPARa:RXRa (NR concentration 270 nM, RXRa partner concentration 90 nM)
In short: as §1

[7] = tested on: PPARg:RXRa (NR concentration 180 nM, RXRa partner concentration 90 nM)
In short: as §1

[8] = tested on: PPARg:RXRa 270nM:90nM, anti-RXR (NR concentration 270 nM, RXRa partner concentration 90 nM)
In short: as §1

[9] = tested on: PPARg:RXRa 30nM:10nM, anti-RXR (NR concentration 30 nM, RXRa partner concentration 10 nM)
In short: as §1

[10] = tested on: PPARg:RXRa 90nM:30nM, anti-RXR (NR concentration 90 nM, RXRa partner concentration 30 nM)
In short: as §1

[11] = tested on: PPARg:RXRa DBDmut IVT, anti-RXR (DBD mutation: RXRa K156A/R161A, NR concentration 270 nM, RXRa partner concentration 90 nM)
In short: as §1

[12] = tested on: PPARg:RXRa IVT, anti-PPARg (NR concentration 270 nM, RXRa partner concentration 90 nM)
In short: as §1

[13] = tested on: PPARg DBDmut:RXRa IVT, anti-PPARg (DBD mutation: PPARg1 K132A/R137A, NR concentration 270 nM, RXRa partner concentration 90 nM)
In short: as §1

[14] = tested on: PPARg DBDmut IVT, anti-PPARg (DBD mutation: PPARg1 K132A/R137A, NR concentration 270 nM)
In short: as §1

[15] = tested on: PPARg homodimer (NR concentration 180 nM)
In short: as §1

[16] = tested on: PXR:RXRa (NR concentration 270 nM, RXRa partner concentration 90 nM)
In short: as §1

[17] = tested on: PXR homodimer (NR concentration 270 nM)
In short: as §1

[18] = tested on: RARa:RXR (NR concentration 270 nM, RXRa partner concentration 90 nM)
In short: as §1

[19] = tested on: RARa homodimer (NR concentration 270 nM)
In short: as §1

[20] = tested on: RARb:RXRa (NR concentration 270 nM, RXRa partner concentration 90 nM)
In short: as §1

Row | Sequence | PBM binding z-score [1] | PBM binding z-score [2] | PBM binding z-score [3] | PBM binding z-score [4] | PBM binding z-score [5] | PBM binding z-score [6] | PBM binding z-score [7] | PBM binding z-score [8] | PBM binding z-score [9] | PBM binding z-score [10] | PBM binding z-score [11] | PBM binding z-score [12] | PBM binding z-score [13] | PBM binding z-score [14] | PBM binding z-score [15] | PBM binding z-score [16] | PBM binding z-score [17] | PBM binding z-score [18] | PBM binding z-score [19] | PBM binding z-score [20]
1 | CAAACTAGGTCAAGGTTAAAGTCGGTTTGTGCCA | 4.21 | 3.75 | 1.17 | 2.93 | 0.57 | 5.22 | 9.29 | 8.04 | 6.64 | 9.18 | 8.28 | 8.73 | 1.13 | 0.568 | 2.77 | 3.05 | 0.428 | 3.41 | 0.337 | 4.2
2 | TAGCCTAGATCATGGGCCAGTATACCACGCGAAC | -0.688 | -0.764 | -0.759 | -0.614 | -0.395 | -0.574 | 0.555 | -0.555 | -0.628 | -0.462 | 0.188 | 0.69 | -0.074 | -0.614 | -1.13 | -0.835 | -0.709 | -0.943 | -0.47 | -0.479
3 | CCTGCTAGGTCATGCTCAGCTAATCTACAGTATG | 3.21 | 2.16 | -0.266 | 1.38 | -0.112 | 2.99 | 1.9 | 2.36 | 0.444 | 1.35 | 4.78 | 3.37 | 0.405 | 0.309 | 0.827 | 0.957 | -0.979 | 2.05 | -0.229 | 3.75
4 | GCGACTGGGGCATCAGAAGGTTACCATAACTTAA | -0.0561 | 0.0873 | -0.311 | 1.22 | -0.607 | 1.65 | 1.43 | 1.22 | -0.0101 | 0.461 | 3.59 | 3.39 | 0.195 | -0.175 | 0.756 | 0.582 | -0.271 | 0.988 | -0.432 | 1.2
5 | TAGCCTAGGTCACGCGGGCCAGTATAGTGTCGGC | 5.13 | 3.81 | 0.104 | 2.03 | -0.215 | 4.31 | 4.11 | 4.02 | 0.903 | 3.02 | 2.95 | 4.27 | -0.0213 | 0.00762 | 1.6 | 1.84 | -0.691 | 3.32 | -0.183 | 4.33
6 | TCTAGTTGGTCAAAGGTCCCACACTCGAAATGCG | 1.07 | 1.18 | 0.135 | 1.26 | 0.288 | 3.33 | 6.7 | 7.21 | 6.42 | 7.55 | 2.94 | 3.27 | 0.799 | 1.15 | 1.16 | 0.98 | -0.0577 | 1.49 | 1.06 | 1.67
7 | AAATGTAGGTTACATCCGGGTCATTCAGGCTATG | 2.37 | 4.34 | 1.56 | 2.86 | 0.424 | 4.62 | 6.92 | 5.78 | 2.95 | 5.22 | 8.29 | 8.08 | 3.52 | 2.02 | 2.68 | 3.79 | 2.33 | 3.75 | 1.1 | 2.28
8 | CGAACTGGGTCAAGGACAGTGAATCTCCGCACGC | 2.51 | 1.36 | -0.258 | 1.24 | -0.484 | 4.39 | 6.95 | 6.03 | 2.89 | 5.37 | 7.45 | 7.82 | 5.86 | 3.4 | 1.92 | 1.28 | -0.104 | 1.94 | 0.123 | 3.39
9 | CTACCAAGGTGAAGAAGGTCGTTGATTACTATTC | 0.613 | 0.547 | 0.132 | 1.33 | -0.664 | 1.95 | 0.281 | 0.572 | -0.116 | 0.36 | 1.68 | 1.84 | 0.127 | -0.276 | 0.69 | 1.53 | 0.655 | 1.48 | 0.317 | 1.74
10 | TAGCCTAGGTCATGCGTGCCAGTATAGTGTCGGC | 4.03 | 3.31 | 0.471 | 1.75 | -0.0531 | 3.69 | 2.33 | 2.39 | 0.347 | 1.23 | 1.88 | 3.12 | 0.14 | 0.765 | 1.62 | 1.51 | -0.776 | 2.65 | -0.307 | 3.77
11 | TCGAGTAGGTTACCAACGGGGCATTCAGCTTTCT | 0.106 | 1.75 | -0.787 | 0.579 | -1.13 | 1.15 | 0.374 | 1.13 | 1.03 | 0.692 | 3.15 | 2.64 | -0.246 | 0.0471 | -0.456 | -0.0163 | -0.774 | 0.402 | -1.51 | 0.936
12 | GCTATTAGTTGAATGGGCAACCGAATGATTCTCG | -0.277 | -0.309 | -0.219 | -0.351 | -0.317 | -0.737 | 0.129 | -0.166 | -0.146 | 0.0794 | 0.75 | -0.332 | -0.684 | 0.178 | -0.436 | -0.587 | -0.28 | -0.707 | 0.153 | -0.226
13 | ATCTCTAGGTAAAAGTTAAGTGAATCCCGAGGAT | 0.172 | 0.0131 | -0.136 | -0.0735 | 0.69 | 1.58 | 3.42 | 4.91 | 2.79 | 4.71 | 2.03 | 2.31 | 1.28 | 1.28 | 0.613 | -0.127 | -0.352 | -0.144 | 0.373 | 0.28
14 | CAAACTAGGTCACGGTCAAAGTCGGTTTGTGCCA | 5.44 | 4.31 | 1.73 | 3.13 | 0.506 | 5.57 | 9.6 | 7.81 | 5.91 | 7.67 | 8.53 | 9.26 | 4.37 | 3.83 | 2.22 | 2.72 | -0.218 | 3.68 | 0.991 | 4.81
